Test results from the supplement of paper PMC11732987, “Enantioselective OTUD7B fragment discovery through chemoproteomics screening and high-throughput optimisation” (Communications Chemistry, 2025).

Tests used:
Assay in all cases: log2 ratio of Biotin-Ahx-Ub-VS probe labelling (fragment/DMSO); higher = less target engagement (more negative = stronger competition), active = hit call of the paper (q ≤ 0.05, log2 ratio ≤ -1)
Conditions in all cases: compound concentration: 200 uM; treatment time: 3 h
[1] = target: USP34 (UniProt Q70CQ2)
Summary of the method: (§1)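 Each value is an average log2 ratio of fragment to vehicle, tested by unpaired t-test. The underlying Spectronaut label-free quantities were global-median-normalised, and only proteins with ≥2 unique peptides were included. Triplicate HEK293T lysate samples (495 µg) were exposed to fragment at 200 µM or vehicle for 3 h, then to Biotin-Ahx-Ub-VS at 0.5 µM final for 1 h, before NeutrAvidin enrichment of labelled DUBs, LysC and trypsin digestion, and diaPASEF LC-MS/MS.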

[2] = target: T1, USP36 (UniProt Q9P275)
T1 sequence (whole entry): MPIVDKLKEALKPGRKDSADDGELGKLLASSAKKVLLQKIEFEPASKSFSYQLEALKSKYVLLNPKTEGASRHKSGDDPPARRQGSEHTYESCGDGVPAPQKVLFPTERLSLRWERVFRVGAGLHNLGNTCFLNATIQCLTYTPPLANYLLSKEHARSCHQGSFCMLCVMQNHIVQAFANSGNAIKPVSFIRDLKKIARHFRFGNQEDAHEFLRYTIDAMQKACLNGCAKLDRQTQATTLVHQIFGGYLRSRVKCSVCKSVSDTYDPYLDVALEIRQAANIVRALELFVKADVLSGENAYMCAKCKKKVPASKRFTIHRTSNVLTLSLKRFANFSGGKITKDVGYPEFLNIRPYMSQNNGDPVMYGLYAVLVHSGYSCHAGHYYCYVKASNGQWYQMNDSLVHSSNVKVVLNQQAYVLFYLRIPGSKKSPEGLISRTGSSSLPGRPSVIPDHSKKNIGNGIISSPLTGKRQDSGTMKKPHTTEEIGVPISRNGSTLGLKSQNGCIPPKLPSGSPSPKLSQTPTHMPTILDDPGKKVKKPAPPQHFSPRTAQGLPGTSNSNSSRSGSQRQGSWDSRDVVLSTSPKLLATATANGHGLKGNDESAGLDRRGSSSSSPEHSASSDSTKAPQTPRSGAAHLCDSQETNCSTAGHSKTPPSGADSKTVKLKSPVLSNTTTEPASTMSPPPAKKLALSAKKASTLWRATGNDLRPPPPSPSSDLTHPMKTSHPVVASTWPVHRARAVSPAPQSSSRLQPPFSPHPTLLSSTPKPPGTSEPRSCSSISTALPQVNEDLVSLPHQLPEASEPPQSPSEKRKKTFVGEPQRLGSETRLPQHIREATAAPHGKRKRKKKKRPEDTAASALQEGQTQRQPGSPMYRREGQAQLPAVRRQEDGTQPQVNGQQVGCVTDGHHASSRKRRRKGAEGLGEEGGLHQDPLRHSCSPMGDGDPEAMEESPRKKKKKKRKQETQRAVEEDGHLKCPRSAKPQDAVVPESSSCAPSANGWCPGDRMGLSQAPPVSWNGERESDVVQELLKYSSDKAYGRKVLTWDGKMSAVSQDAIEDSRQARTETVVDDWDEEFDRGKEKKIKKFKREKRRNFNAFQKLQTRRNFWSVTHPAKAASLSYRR
Summary of the method: as §1

[3] = target: T2, USP38 (UniProt Q8NB14)
T2 sequence (whole entry): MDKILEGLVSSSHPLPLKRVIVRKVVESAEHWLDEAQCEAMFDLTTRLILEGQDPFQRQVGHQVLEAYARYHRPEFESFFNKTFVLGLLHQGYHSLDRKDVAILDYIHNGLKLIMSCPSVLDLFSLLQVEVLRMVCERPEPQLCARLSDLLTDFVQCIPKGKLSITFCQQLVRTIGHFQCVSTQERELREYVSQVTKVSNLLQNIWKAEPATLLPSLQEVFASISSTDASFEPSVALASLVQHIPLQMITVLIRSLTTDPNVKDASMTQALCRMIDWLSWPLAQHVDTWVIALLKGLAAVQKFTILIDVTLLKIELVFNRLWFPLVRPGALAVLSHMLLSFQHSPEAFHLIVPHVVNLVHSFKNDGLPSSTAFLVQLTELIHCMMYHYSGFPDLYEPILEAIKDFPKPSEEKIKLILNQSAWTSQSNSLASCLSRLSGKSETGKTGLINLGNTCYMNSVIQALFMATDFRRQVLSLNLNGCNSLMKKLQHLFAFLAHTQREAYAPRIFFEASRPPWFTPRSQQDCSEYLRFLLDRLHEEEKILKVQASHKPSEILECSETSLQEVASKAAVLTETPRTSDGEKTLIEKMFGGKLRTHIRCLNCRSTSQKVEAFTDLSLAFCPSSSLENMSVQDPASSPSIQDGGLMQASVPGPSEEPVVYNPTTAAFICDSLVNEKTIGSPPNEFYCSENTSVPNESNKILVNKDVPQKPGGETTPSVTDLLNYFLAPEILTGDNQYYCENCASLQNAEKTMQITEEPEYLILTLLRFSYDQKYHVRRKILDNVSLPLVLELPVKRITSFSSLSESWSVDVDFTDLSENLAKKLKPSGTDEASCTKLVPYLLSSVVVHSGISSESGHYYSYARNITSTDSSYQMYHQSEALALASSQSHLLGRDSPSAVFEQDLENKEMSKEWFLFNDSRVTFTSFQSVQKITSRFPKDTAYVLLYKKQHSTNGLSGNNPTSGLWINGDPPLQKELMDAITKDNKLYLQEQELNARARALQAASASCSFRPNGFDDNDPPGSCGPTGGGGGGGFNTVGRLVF
Summary of the method: as §1

[4] = target: T3, USP39 (UniProt Q53GS9)
T3 sequence (whole entry): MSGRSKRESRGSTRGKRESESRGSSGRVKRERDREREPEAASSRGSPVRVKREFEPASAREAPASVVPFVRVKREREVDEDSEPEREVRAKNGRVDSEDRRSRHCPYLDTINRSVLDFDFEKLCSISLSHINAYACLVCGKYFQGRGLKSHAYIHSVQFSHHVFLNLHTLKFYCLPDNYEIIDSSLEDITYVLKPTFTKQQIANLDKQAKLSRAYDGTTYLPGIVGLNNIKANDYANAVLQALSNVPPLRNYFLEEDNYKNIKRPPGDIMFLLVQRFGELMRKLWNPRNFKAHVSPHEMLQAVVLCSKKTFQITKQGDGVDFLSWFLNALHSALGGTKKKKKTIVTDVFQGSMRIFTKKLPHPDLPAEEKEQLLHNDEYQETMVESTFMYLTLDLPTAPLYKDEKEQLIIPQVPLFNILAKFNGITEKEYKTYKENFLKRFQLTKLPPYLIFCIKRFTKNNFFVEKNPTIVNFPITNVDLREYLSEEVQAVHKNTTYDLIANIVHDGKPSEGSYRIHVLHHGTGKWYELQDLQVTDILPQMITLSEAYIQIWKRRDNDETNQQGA
Summary of the method: as §1

[5] = target: T4, USP4 (UniProt Q13107)
T4 sequence (whole entry): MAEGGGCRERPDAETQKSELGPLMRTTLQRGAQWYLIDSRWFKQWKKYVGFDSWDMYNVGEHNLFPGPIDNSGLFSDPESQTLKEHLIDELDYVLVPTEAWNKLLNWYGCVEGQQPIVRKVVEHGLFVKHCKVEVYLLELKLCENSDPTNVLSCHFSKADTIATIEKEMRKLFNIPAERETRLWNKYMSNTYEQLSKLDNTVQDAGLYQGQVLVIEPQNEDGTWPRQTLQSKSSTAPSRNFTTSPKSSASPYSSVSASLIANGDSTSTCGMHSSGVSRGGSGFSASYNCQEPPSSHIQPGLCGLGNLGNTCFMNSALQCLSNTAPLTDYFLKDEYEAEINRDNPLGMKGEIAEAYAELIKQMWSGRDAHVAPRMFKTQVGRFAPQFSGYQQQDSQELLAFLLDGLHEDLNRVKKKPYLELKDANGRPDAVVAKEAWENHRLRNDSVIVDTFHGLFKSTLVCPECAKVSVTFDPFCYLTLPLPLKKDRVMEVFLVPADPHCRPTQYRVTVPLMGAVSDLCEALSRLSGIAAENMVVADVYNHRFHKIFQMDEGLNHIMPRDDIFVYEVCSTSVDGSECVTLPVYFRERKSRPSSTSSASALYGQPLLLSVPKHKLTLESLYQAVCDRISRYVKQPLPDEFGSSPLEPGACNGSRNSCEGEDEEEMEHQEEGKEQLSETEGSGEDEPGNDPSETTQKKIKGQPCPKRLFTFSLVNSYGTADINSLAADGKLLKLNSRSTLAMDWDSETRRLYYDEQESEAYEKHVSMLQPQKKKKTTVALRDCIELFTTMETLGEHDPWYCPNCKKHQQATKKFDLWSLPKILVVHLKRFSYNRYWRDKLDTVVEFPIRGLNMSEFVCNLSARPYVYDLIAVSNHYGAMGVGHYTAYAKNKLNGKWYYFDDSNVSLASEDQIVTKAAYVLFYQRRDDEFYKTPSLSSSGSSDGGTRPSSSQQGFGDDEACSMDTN
Summary of the method: as §1

Measured: log2 ratio of Biotin-Ahx-Ub-VS probe labelling

Chain of USP34 (Q70CQ2 whole entry, the tested form may be a part): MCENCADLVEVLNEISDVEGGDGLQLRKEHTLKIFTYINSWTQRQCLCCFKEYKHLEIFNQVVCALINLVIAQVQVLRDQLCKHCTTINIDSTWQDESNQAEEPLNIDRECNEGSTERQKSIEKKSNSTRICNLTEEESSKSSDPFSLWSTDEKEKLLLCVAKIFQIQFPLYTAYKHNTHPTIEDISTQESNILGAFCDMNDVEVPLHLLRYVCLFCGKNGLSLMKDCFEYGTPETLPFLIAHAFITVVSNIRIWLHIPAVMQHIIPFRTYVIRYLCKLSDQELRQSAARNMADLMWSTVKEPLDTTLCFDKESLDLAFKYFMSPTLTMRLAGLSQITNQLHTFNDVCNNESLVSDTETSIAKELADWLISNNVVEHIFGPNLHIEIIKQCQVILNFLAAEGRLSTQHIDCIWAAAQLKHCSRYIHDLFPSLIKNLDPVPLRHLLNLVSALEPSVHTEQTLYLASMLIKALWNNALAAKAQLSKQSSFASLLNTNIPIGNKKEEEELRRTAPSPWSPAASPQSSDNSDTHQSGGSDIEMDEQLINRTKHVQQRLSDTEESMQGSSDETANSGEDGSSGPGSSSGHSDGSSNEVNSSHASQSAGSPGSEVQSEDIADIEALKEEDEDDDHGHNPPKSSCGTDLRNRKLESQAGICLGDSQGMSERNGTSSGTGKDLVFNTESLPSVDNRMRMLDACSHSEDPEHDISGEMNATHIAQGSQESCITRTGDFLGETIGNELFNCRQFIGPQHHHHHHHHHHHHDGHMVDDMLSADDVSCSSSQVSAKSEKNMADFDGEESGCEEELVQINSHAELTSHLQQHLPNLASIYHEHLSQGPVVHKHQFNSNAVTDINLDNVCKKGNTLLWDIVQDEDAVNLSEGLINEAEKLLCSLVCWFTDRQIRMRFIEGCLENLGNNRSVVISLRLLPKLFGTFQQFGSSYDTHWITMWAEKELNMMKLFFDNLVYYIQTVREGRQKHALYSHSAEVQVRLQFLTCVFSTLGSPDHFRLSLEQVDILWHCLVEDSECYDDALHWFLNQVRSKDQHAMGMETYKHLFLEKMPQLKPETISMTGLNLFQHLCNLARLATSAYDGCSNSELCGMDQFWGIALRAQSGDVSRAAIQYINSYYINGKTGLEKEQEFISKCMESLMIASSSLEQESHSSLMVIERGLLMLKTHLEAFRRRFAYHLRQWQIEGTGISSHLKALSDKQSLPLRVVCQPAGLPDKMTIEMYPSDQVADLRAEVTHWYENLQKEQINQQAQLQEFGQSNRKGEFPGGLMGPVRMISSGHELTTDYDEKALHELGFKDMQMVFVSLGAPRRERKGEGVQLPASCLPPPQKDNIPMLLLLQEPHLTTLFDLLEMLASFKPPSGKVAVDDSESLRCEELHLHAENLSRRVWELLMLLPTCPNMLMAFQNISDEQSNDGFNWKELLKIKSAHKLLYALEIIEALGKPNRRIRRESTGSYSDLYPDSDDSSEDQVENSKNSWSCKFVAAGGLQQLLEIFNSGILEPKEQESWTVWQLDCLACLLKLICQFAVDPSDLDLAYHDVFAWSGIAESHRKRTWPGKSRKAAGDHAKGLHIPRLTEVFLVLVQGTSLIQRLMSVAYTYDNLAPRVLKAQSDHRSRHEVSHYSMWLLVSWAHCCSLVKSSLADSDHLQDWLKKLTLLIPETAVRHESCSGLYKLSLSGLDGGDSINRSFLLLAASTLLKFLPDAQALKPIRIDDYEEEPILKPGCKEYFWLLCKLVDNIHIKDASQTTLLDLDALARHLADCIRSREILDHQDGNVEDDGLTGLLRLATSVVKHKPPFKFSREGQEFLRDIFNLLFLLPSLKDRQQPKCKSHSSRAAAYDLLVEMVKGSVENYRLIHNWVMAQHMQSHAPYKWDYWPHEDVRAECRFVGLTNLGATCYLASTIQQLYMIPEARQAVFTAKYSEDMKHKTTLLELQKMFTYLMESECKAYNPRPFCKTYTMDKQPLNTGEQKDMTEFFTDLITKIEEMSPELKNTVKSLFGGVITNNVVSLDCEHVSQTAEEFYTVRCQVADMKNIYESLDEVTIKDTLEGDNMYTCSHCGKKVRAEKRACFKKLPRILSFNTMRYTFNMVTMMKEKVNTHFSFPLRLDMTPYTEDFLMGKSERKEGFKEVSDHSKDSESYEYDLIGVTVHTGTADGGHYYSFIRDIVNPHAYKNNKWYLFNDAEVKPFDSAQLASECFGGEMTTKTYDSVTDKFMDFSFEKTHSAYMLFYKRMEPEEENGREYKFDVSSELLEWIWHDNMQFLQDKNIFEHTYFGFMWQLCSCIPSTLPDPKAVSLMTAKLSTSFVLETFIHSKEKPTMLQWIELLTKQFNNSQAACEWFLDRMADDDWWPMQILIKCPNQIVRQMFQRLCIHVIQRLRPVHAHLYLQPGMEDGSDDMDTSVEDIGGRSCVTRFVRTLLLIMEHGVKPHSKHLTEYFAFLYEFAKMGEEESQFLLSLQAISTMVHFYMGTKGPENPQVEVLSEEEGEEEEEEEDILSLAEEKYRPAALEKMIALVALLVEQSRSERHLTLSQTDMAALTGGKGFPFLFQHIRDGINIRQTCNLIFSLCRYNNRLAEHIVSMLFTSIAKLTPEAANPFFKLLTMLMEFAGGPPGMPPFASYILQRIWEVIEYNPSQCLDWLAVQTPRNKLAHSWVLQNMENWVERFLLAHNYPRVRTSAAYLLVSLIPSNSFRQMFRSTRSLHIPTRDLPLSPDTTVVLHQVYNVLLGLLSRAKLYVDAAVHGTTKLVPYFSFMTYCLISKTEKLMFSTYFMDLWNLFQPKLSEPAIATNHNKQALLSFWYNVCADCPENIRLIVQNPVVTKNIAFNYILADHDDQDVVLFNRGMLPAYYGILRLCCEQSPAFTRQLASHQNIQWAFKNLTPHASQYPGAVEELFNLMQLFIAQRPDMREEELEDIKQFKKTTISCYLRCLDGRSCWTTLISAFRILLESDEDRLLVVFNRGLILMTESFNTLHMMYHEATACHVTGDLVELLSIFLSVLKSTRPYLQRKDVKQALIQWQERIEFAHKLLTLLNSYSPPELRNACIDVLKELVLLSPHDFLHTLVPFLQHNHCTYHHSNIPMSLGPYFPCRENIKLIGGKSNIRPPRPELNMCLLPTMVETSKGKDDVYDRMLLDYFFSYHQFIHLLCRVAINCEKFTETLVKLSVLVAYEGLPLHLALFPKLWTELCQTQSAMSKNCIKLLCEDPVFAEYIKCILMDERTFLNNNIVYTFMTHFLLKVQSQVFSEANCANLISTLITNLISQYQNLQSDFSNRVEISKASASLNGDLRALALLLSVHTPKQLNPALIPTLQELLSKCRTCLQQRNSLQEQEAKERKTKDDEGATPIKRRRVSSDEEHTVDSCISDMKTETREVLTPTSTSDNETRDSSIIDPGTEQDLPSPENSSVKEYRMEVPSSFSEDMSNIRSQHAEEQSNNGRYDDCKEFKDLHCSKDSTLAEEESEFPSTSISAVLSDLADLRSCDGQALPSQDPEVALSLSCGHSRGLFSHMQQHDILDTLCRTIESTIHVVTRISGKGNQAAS

COc1ccc(CN(C)C(=O)CCl)cc1
inactive: [1] -0.0886 | [2] 0.0384 | [3] 0.0505 | [4] 0.298 | [5] -0.016
